Inhibition data for 40 compounds are collected here from ChEMBL document CHEMBL3433997, “St. Jude Leishmania screening dataset” (2016).

In one experiment the target is Solute carrier family 2, facilitated glucose transporter member 1 (Homo sapiens) (UniProt P11166). The experiment in a line: ST_JUDE_LEISH: Cytotoxicity at 2uM final concentration against transgenic Leishmania Mexicana promastigotes LmGLUT1 that are glucose transport deficient and complemented with the human glucose transporter GLUT1. Activity is measured by DNA content using SYBR green in vitro. In kind it is functional.
Chain of Solute carrier family 2, facilitated glucose transporter member 1 (Homo sapiens) (P11166 whole entry): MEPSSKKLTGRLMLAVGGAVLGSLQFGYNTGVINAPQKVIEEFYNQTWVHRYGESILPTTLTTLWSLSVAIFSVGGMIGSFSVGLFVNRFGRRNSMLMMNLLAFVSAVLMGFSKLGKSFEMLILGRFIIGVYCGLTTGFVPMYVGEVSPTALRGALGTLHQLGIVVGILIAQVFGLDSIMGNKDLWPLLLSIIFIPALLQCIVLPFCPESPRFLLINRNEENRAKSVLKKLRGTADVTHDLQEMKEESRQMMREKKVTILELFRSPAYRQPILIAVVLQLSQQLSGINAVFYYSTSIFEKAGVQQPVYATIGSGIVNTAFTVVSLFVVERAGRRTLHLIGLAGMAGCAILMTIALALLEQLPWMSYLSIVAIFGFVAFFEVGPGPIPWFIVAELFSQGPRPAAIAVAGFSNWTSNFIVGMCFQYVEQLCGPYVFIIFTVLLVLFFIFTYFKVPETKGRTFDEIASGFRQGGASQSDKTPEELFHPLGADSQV
In general, inhibition refers to the relative decrease from the control value, in per cent. `O=C(Nc1ccc2c(c1)CCN2C1CCN(Cc2cccc3cc[nH]c23)C1)c1ccco1` (centres undefined): the inhibition is 0.46%.

Take `N#Cc1ccc2c(c1)CCN(CCCn1c(-c3ccc4ccccc4c3)nc3ccncc31)CC2`: the inhibition was determined as 15.1%.

For the compound `CC(C)(CNC(=O)/C=C/c1ccc(C(F)(F)F)cc1)CNc1cc(=O)c2ccccc2[nH]1`, the inhibition was determined as 1.07%.

Consider `COc1ccc(OC)c(NC(=O)CSc2nc(-c3ccccc3Cl)ns2)c1`, for which the inhibition worked out at 0.9%.

On to `COc1cccc(CN(C(=O)Nc2ccccc2F)[C@H]2C[C@H]3C(=O)Nc4cc(F)ccc4C(=O)N3C2)c1`, for which the inhibition was determined as 4.68%.

In the case of `NC(=O)c1ccccc1OCC(=O)Nc1cccc(-c2ccc(-c3nc4cc(C(F)(F)F)ccc4[nH]3)cc2)c1`, the inhibition is 4.44%.

On to `Cc1cccc2nc(-c3ccc(-c4cccc(NC(=O)NCc5cccc(F)c5)c4)s3)[nH]c12`, for which the inhibition is -1.66%.

Consider `C=C(C)Cn1cc(C2CCN(CCCCNC(=O)c3sc(-c4ccc(Cl)cc4Cl)nc3CO)CC2)c2ccccc21`, for which the inhibition is -1.31%.

`COc1ccccc1-n1c(-c2ccc3ccccc3c2)csc1=NC(=O)c1ccccc1`: the inhibition worked out at 0.68%.

As to `COCCNCc1ccc(-c2cccc(CNc3ccc(OC)cc3)c2)cc1`, the inhibition stood at 11.3%.

For `CCN1CCC(NCc2ccc(-c3ccc(Cl)s3)cc2)CC1`, the inhibition is -1.87%.

Consider `CC(=O)Nc1ccc(CN2CCC(CNC(=O)c3cc(-c4cccc(C(F)(F)F)c4)cs3)C2)cc1` (centres undefined), for which the inhibition was -0.71%.

On to `CCn1ccc2c(N3CCCS3(=O)=O)cc(C(=O)N[C@@H](Cc3ccccc3)[C@H](O)CNC(C)(C)c3cccc(OC)c3)cc21`, for which the inhibition came to 0.43%.

`O=C(/C=C/c1ccc(Cl)c(Cl)c1)NCCCCCN1CCCN(C(=O)Nc2cccc(C(F)(F)F)c2)CC1`: the inhibition came out at 3.99%.

Regarding `Clc1ccc(CCNCCCCCCNCCc2ccc3c(c2)OCO3)cc1`, the inhibition amounted to 8.05%.

Regarding `O=[N+]([O-])c1ccc(N/C(=N\c2ccccc2Br)NCCOc2ccccc2)c(O)c1`, the inhibition is 0.7%.

As for `CCCCNC(=O)C(C)NC(=O)c1ccc(O)c(-c2ccc(Cl)c(Cl)c2)c1` (centres undefined), the inhibition is -0.19%.

Consider `O=C(Nc1ccc(-c2ccccc2)c(OCCN2CCNCC2)c1)c1ccc(-c2ccc(Cl)cc2)cc1`, for which the inhibition worked out at 3.89%.

With `Cc1ccc(C)c2sc(N(CCCn3ccnc3)C(=O)C=Cc3cccs3)nc12`, the inhibition turned out to be 1.74%.

Take `O=S(=O)(Nc1cc2c(cc1O)CCN(C1CCC1)CC2)c1ccc(-c2ccc(F)cc2)cc1`: the inhibition was 5.67%.

Take `N=C(N)NN=Cc1c2ccccc2c(Cl)c2ccc(Cl)cc12`: the inhibition is 107%.

Regarding `COc1ccc(CNC(=O)Nc2cccc(-c3csc(NC(=N)N)n3)c2)cc1`, the inhibition is -2.22%.

Consider `CCCc1cc(NCc2ccncc2)nc(Nc2ccc(F)cc2)n1`, for which the inhibition came to 13.4%.

Take `CC(=O)c1sc(Cc2nc3ccccc3s2)nc1C`: the inhibition was 0.49%.

Another experiment deals with Hexose transporter 1 (Plasmodium falciparum) (UniProt O97467). The experiment in a line: ST_JUDE_LEISH: Cytotoxicity at 2uM final concentration against transgenic Leishmania Mexicana promastigotes LmPfHT that are glucose transport deficient and complemented with the Plasmodium falciparum hexose transporter. Activity is measured by DNA content using SYBR green in vitro. In kind it is functional.
As to `O=C(Nc1cccc(CN2CCCN(CC3CC3)CC2)c1)c1ccc(Cl)c(Cl)c1`, the inhibition stood at 10.2%.

As for `Cc1cccc2nc(-c3cccc(-c4ccc(NC(=O)Nc5ccc(Cl)c(Cl)c5)cc4)c3)[nH]c12`, the inhibition is -1.23%.

As for `Cc1c2c(nn1-c1ccccc1)C(c1ccccc1)N(c1ccccc1)C2=O` (centres undefined), the inhibition was 0.43%.

Regarding `Cc1cc(N[C@@H](CC(C)C)C(=O)NCc2cccs2)nc(NCCc2ccc(F)cc2)n1`, the inhibition was -0.43%.

For the compound `CCN(CC)S(=O)(=O)n1ncc2c3c(N)nc(N)nc3ccc21`, the inhibition was 0.17%.

In the case of `O=C(Nc1ccc(Cl)cc1Cl)NC1CCN(CCCCCNC(=O)C2CC2c2ccc(Cl)c(Cl)c2)CC1` (centres undefined), the inhibition worked out at 11.3%.

In the case of `COCCNCc1ncsc1-c1ccc2c(Nc3ccc(Oc4ccccc4)cc3)ccnc2c1`, the inhibition was determined as 1.15%.

In the case of `O=C(Nc1cc2cc(-c3ccc(CN4CCCCC4)cc3)ccc2n2cnnc12)NC1CCCC1`, the inhibition worked out at 6.44%.

On to `O=C(NCC1CCN(C/C=C/c2ccccc2)CC1)Nc1ccc(Oc2ccccc2)cc1`, for which the inhibition was found to be 8.3%.

`CCCCCn1c(Sc2ccc(C#N)c([N+](=O)[O-])c2)nnc1-c1ccc(Cl)cc1`: the inhibition came out at 4.27%.

In the case of `CCN(c1ccc(O)c(CN2CCCCC2)c1)c1ccc([N+](=O)[O-])cn1`, the inhibition was 1.08%.

Regarding `Cc1ccc(-c2nc3cc(C(=O)NC4CCN(Cc5ccccc5)CC4)ccc3[nH]2)cc1`, the inhibition was determined as 2.07%.

With `CS(=O)(=O)c1ccc(-c2cncc(Cl)n2)cc1`, the inhibition turned out to be 3.42%.

As to `O=C(Nc1ccc(-c2cccc(-c3nc4cc(C(F)(F)F)ccc4[nH]3)c2)cc1)c1ccoc1`, the inhibition turned out to be 3.58%.

For the compound `Clc1ccc(CNC2CCN(CC3CCCCC3)CC2)cc1`, the inhibition came to 11.2%.

Consider `CCC[C@@H]([C@@H](CC1CCCCC1)C(=O)N[C@H](C(=O)Nc1ccccn1)[C@H](C)CC)N(O)C=O`, for which the inhibition is 3.35%.

Turning to `O=C(Nc1ccc2c(c1)CCN2C1CCN(Cc2cccc3cc[nH]c23)C1)c1ccco1` (centres undefined), the inhibition was -0.85%.

Consider `N#Cc1ccc2c(c1)CCN(CCCn1c(-c3ccc4ccccc4c3)nc3ccncc31)CC2`, for which the inhibition came to 16.1%.

Turning to `CC(C)(CNC(=O)/C=C/c1ccc(C(F)(F)F)cc1)CNc1cc(=O)c2ccccc2[nH]1`, the inhibition was -1.76%.

For `COc1ccc(OC)c(NC(=O)CSc2nc(-c3ccccc3Cl)ns2)c1`, the inhibition is 0.98%.

Take `COc1cccc(CN(C(=O)Nc2ccccc2F)[C@H]2C[C@H]3C(=O)Nc4cc(F)ccc4C(=O)N3C2)c1`: the inhibition was determined as 4.97%.

On to `NC(=O)c1ccccc1OCC(=O)Nc1cccc(-c2ccc(-c3nc4cc(C(F)(F)F)ccc4[nH]3)cc2)c1`, for which the inhibition came out at 3.99%.

In the case of `Cc1cccc2nc(-c3ccc(-c4cccc(NC(=O)NCc5cccc(F)c5)c4)s3)[nH]c12`, the inhibition is -0.47%.

Turning to `C=C(C)Cn1cc(C2CCN(CCCCNC(=O)c3sc(-c4ccc(Cl)cc4Cl)nc3CO)CC2)c2ccccc21`, the inhibition is -1.73%.

Regarding `COc1ccccc1-n1c(-c2ccc3ccccc3c2)csc1=NC(=O)c1ccccc1`, the inhibition was -0.46%.

Turning to `COCCNCc1ccc(-c2cccc(CNc3ccc(OC)cc3)c2)cc1`, the inhibition was 8.16%.

On to `CCN1CCC(NCc2ccc(-c3ccc(Cl)s3)cc2)CC1`, for which the inhibition is -1.38%.

As for `CC(=O)Nc1ccc(CN2CCC(CNC(=O)c3cc(-c4cccc(C(F)(F)F)c4)cs3)C2)cc1` (centres undefined), the inhibition amounted to 0.04%.

Consider `CCn1ccc2c(N3CCCS3(=O)=O)cc(C(=O)N[C@@H](Cc3ccccc3)[C@H](O)CNC(C)(C)c3cccc(OC)c3)cc21`, for which the inhibition was found to be 2.4%.

Regarding `O=C(/C=C/c1ccc(Cl)c(Cl)c1)NCCCCCN1CCCN(C(=O)Nc2cccc(C(F)(F)F)c2)CC1`, the inhibition stood at 2.84%.

As for `Clc1ccc(CCNCCCCCCNCCc2ccc3c(c2)OCO3)cc1`, the inhibition turned out to be 8.53%.

Consider `O=[N+]([O-])c1ccc(N/C(=N\c2ccccc2Br)NCCOc2ccccc2)c(O)c1`, for which the inhibition was -0.42%.

Regarding `CCCCNC(=O)C(C)NC(=O)c1ccc(O)c(-c2ccc(Cl)c(Cl)c2)c1` (centres undefined), the inhibition is -0.53%.

As to `O=C(Nc1ccc(-c2ccccc2)c(OCCN2CCNCC2)c1)c1ccc(-c2ccc(Cl)cc2)cc1`, the inhibition stood at 5.96%.

With `Cc1ccc(C)c2sc(N(CCCn3ccnc3)C(=O)C=Cc3cccs3)nc12`, the inhibition worked out at 2.3%.

Consider `O=S(=O)(Nc1cc2c(cc1O)CCN(C1CCC1)CC2)c1ccc(-c2ccc(F)cc2)cc1`, for which the inhibition was found to be 8.27%.

As to `N=C(N)NN=Cc1c2ccccc2c(Cl)c2ccc(Cl)cc12`, the inhibition was 106%.

For the compound `COc1ccc(CNC(=O)Nc2cccc(-c3csc(NC(=N)N)n3)c2)cc1`, the inhibition was -0.98%.

As for `CCCc1cc(NCc2ccncc2)nc(Nc2ccc(F)cc2)n1`, the inhibition was 8.66%.

On to `CC(=O)c1sc(Cc2nc3ccccc3s2)nc1C`, for which the inhibition was 1.15%.
